Experimental data reported in PubChem BioAssay AID1159580 (chemical genetic matrix, 2015).
The whole screen tested about 5,500 compounds, of which about 2,000 (36%) were called active. Another 18% or so got no clear call; they are omitted. Rule as the data show it: active = normalized growth mostly below about 0.91 (no sharp cut-off); inconclusive = no clear call, values can overlap the other calls; inactive = mostly above about 0.92. This is one part of the list.

Assay: chemical genetic growth profiling, strain panel (AID 1159580);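 also: tested at 20 µM; growth read once vehicle control cultures reached saturation at 30 °C; 1 = growth at the plate median or of vehicle wells; lower values mean less growth of the strain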
Settings: growth OD

Measured: normalized growth

CC(C)(C)c1cc(C(C)(C)C)n(-c2ccc([N+](=O)[O-])cc2)n1
inactive: S. cerevisiae deletion strains, locus YAL013W, strain DEP1, hits give low values 1.02 | S. cerevisiae deletion strains, locus YBR229C, strain ROT2, hits give low values 1.01 | S. cerevisiae deletion strains, locus YCL061C, strain MRC1, hits give low values 0.994 | S. cerevisiae deletion strains, locus YDL101C, strain DUN1, hits give low values 1.01 | S. cerevisiae deletion strains, locus YDR150W, strain NUM1, hits give low values 0.991 | S. cerevisiae deletion strains, locus YEL061C, strain CIN8, hits give low values 1.02 | S. cerevisiae deletion strains, locus YGR078C, strain PAC10, hits give low values 1.01 | S. cerevisiae deletion strains, locus YHR030C, strain SLT2, hits give low values 1.06 | S. cerevisiae deletion strains, locus YHR087W, strain rtc3, hits give low values 1.01 | S. cerevisiae deletion strains, locus YJL187C, strain SWE1, hits give low values 1 | S. cerevisiae deletion strains, locus YJR043C, strain POL32, hits give low values 1.02 | S. cerevisiae deletion strains, locus YJR075W, strain HOC1, hits give low values 0.997 | S. cerevisiae deletion strains, locus YKL190W, strain CNB1, hits give low values 0.998 | S. cerevisiae deletion strains, locus YLR039C, strain RIC1, hits give low values 1.04 | S. cerevisiae deletion strains, locus YLR058C, strain SHM2 (second series), hits give low values 1.01 | S. cerevisiae deletion strains, locus YLR085C, strain ARP6, hits give low values 1.01 | S. cerevisiae deletion strains, locus YLR262C, strain YPT6, hits give low values 1.01 | S. cerevisiae deletion strains, locus YML094W, strain GIM5, hits give low values 1.04 | S. cerevisiae deletion strains, locus YMR219W, strain ESC1, hits give low values 1 | S. cerevisiae deletion strains, locus YMR263W, strain SAP30, hits give low values 0.999 | S. cerevisiae deletion strains, locus YMR307W, strain GAS1, hits give low values 0.995 | S. cerevisiae deletion strains, locus YNL153C, strain GIM3, hits give low values 1 | S. cerevisiae deletion strains, locus YNL298W, strain CLA4 (second series), hits give low values 1.05 | S. cerevisiae deletion strains, locus YNL322C, strain KRE1, hits give low values 1 | S. cerevisiae deletion strains, locus YNR030W, strain Alg12, hits give low values 1.04 | S. cerevisiae deletion strains, locus YOL006C, strain TOP1, hits give low values 1.06 | S. cerevisiae deletion strains, locus YPL055C, strain LGE1, hits give low values 1.04 | S. cerevisiae deletion strains, locus YPL241C, strain CIN2, hits give low values 1.07 | S. cerevisiae deletion strains, locus YPR135W, strain CTF4, hits give low values 1.03 | S. cerevisiae strains, strain wild type, hits give low values 1.01
